Here are results for 61 molecules from PubChem BioAssay AID1446 (The Scripps Research Institute Molecular Screening Center, 2008).

In all, about 220,000 compounds went through this assay and about 2,400 (1.1%) were called active. The entries come from a sample that favours actives as a whole. Unmarked numbers belong to inactive results.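 How the source made its calls: active means inhibition above the campaign mean plus 3 SD over all tested compounds (cut at about 24% in these data); inactive means the rest.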

This test in a line: reduced viability of JAK2V617F-dependent Ba/F3 cells, primary screen, JAK2V617F inhibitor project, cell-based, Ba/F3 EpoR-JAK2V617F, luminescence (AID 1446).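 Further: cytokine-independent growth of Ba/F3 cells driven by EpoR plus mutant JAK2; 0% = DMSO-treated cells and 100% = JAK inhibitor I control.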 To be noted: ATP luminescence, at 5.6 µM, active compounds read high.
What is called inhibition is the relative decrease from the control value, in per cent. On to `COc1cc(OC)c(C(=O)NC2CC(C)(C)NC(C)(C)C2)cc1OC`, for which the inhibition was -0.48%. As for `O=C(CSc1nnc(SCc2ccc(F)cc2)s1)Nc1ccc(C(=O)O)cc1`, the inhibition was -3.83%. `Cc1nnsc1C(=O)NCc1c(F)cccc1Cl`: the inhibition was 1.93%. Under `COc1ccccc1C1C2=C(COC2=O)Nc2cc3c(cc21)OCO3` (stereo unspecified) stands 85.5% (active). For the molecule `COc1ccccc1-c1nc(C#N)c(N2CCC(C(N)=O)CC2)o1`, the inhibition was -2.39%. Under `CCN(CC)c1ccc(/C=N/NC(=O)c2cnccn2)c(O)c1` stands 56.2% (active); under `CC1(C)C2CC=C(/C=N/NC(=O)c3ccc(Cl)cc3)C1C2` (stereo unspecified), -0.76%.

As to `CCC(C)C(=O)Nc1cc([N+](=O)[O-])ccc1Cl` (stereo unspecified), the inhibition was -3.84%. Under `Cn1c(-c2ccc(F)cc2)cnc1SCC(=O)NNC(=O)Cc1ccccc1` stands 0.3%; under `CCCC(=O)Nc1nc2ccc(NC(=O)c3cccnc3)cc2s1`, 2.04%; under `COc1ccc(NS(=O)(=O)c2ccc(N3CCOCC3)c(NC(=O)c3ccccc3Br)c2)cc1`, 2.5%. Under `COc1ccccc1NC1=NC(c2ccc(Cl)cc2)N=C(N)N1` (stereo unspecified) stands 84.9% (active); under `Nc1ccc(Oc2ccc(Cl)cc2)cc1`, 7.34%; under `CCCOC(=O)c1[nH]c2c(c1C)C(=O)CC(c1cc(OC)c(OC)c(OC)c1)C2` (stereo unspecified), 17.1%.

Regarding `COC(=O)Nc1nc2ccc(Sc3ccccc3)cc2[nH]1`, the inhibition was 83.8% (active). With `CCC1CCCCN1CCCNC(=O)C1CCC(Cn2c(=O)[nH]c3ccccc3c2=O)CC1` (stereo unspecified), the inhibition is 2.93%. Under `CN(C)CCCNC(=O)/C=C/c1ccc(OCc2c(F)cccc2Cl)cc1` stands 0.9%; under `COc1ccc(CS(=O)/C(Cl)=C(/Cl)C(=O)Nc2ccc(OC)nc2)cc1` (stereo unspecified), 101% (active); under `Cc1ccc2sc(NNC(=O)c3ccc4c(c3)OCCO4)nc2c1C`, -3.73%. Under `Cn1cnc(C(F)(F)F)c1-c1ccc([N+](=O)[O-])cc1` stands -0.95%; under `CCOC(=O)c1[nH]c2c(c1C)C(=O)CC(c1ccc(N(C)C)cc1)C2` (stereo unspecified), 0.77%; under `CN(C)c1ccc(/C=N/N(Cc2ccccc2)c2ccccc2)cc1`, 3.41%. As to `COc1ccc(-c2csc(Nc3ccccn3)n2)cc1`, the inhibition is -3.7%. As to `COc1ccc(C(=O)Nc2ccc(F)cc2F)cc1`, the inhibition was -3.55%. For the molecule `CN(C)CCNC(=O)/C(=C/c1cccc([N+](=O)[O-])c1)NC(=O)c1ccccc1`, the inhibition was 3.86%. For `CC[C@H]1CN2CCc3cc(OC)c(OC)cc3[C@@H]2C[C@@H]1C[C@H]1NCCc2cc(OC)c(OC)cc21`, the inhibition is 101% (active). Under `CNCC(O)CN1CCN(c2ccccc2OC)CC1` (stereo unspecified) stands -2.42%. Regarding `CC(C)(C)c1ccc(C(=O)NCCn2c(N)c(C#N)c3nc4ccccc4nc32)cc1`, the inhibition is 1.57%. Regarding `CC(=O)Nc1cccc(OCC(=O)/C=C2\N(C)c3ccccc3C2(C)C)c1`, the inhibition was 37.5% (active). As for `Nc1nc(SC23CC4CC(CC(C4)C2)C3)ns1`, the inhibition was -4.14%. Under `Cc1ncc([N+](=O)[O-])n1CCOC(=O)c1ccc(Br)cc1` stands -1.79%; under `CCC1CCCCN1CCCNC(=O)Cn1nc(-c2ccccc2)ccc1=O` (stereo unspecified), -2.73%; under `CC(C)c1ccc(Nc2nnc(SCC(=O)c3nnc(-c4ccccc4)o3)s2)cc1`, 0.01%.

Take `COc1ccc(-c2csc(Cc3nc(O)cs3)n2)cc1`: the inhibition was -2.27%. Under `O=C(NNC(=O)c1ccccc1[N+](=O)[O-])Nc1ccccc1C(F)(F)F` stands -0.76%; under `CC1(C)CC(N2CCN(C(c3ccccc3)c3ccccc3)CC2)=CC(=[N+]2CCCCC2)C1`, 98.8% (active); under `CC1(C)CC(=O)C=C(N2CCCC2)C1`, -0.55%. Under `Cc1ccc2nc(C)c3c(c2c1)N(c1ccccc1)CC3` stands 19.9%. With `COc1cccc(-n2c(=O)c3c(C)c(C(=O)N(C)C)sc3n(CC(=O)NCCc3ccc(OC)c(OC)c3)c2=O)c1`, the inhibition is 3.31%. Under `COc1ccc(C(=O)CSc2nnc(NC(=O)C3CC(=O)N(c4cccc(OC)c4)C3)s2)cc1` (stereo unspecified) stands 0.22%. Take `Cc1nn(-c2ccccc2)c(C)c1NC(=O)CCl`: the inhibition was 3.19%. Turning to `CCCCNc1nc2c(c(=O)n(C)c(=O)n2C)n1Cc1cccc(OC)c1`, the inhibition is 52.4% (active).

Regarding `COc1ccc2c(Cl)c(C(=O)NCc3ccco3)sc2c1`, the inhibition was -3.38%.

As for `CC(=O)N1CCN(S(=O)(=O)c2c(F)cc(F)c(Cl)c2F)CC1`, the inhibition was -1.72%.

For the molecule `CC(=O)Nc1ccc(S(=O)(=O)Oc2ccc(/C=N/N=C3/NC(=O)C(CC(=O)O)S3)cc2)cc1` (stereo unspecified), the inhibition is 1.79%.

Turning to `CN(C)c1ccc(Nc2c3c4c(cccc4n(C)c2=O)C(=O)c2ccccc2-3)cc1`, the inhibition is 2.4%.

With `CN(CC(=O)Nc1cccc(F)c1)CC(=O)Nc1cccc([N+](=O)[O-])c1`, the inhibition was 1.69%. As to `Cc1cc2ccccn2c1C(=O)c1cccc(S(=O)(=O)N2CCOCC2)c1`, the inhibition is -0.04%. Under `CCCCN1C(=O)CCC(C(=O)O)C1c1ccc(OC)cc1` (stereo unspecified) stands -6.4%; under `CCN(CCNC(=O)C1=C(C)C(=O)OC12CCC(C)CC2)c1ccccc1` (stereo unspecified), -2%; under `COc1cc(OC)c(C(=O)NC2CCCCCC2)cc1OC`, 99.6% (active). Under `CC(=O)c1cnc(-c2ccccc2)s1` stands -0.87%. Take `CC(=O)c1ccc(N2CCN(S(=O)(=O)c3c(C)[nH]c(=O)[nH]c3=O)CC2)cc1`: the inhibition is 2%. In the case of `Cc1cc(NCc2cccnc2)no1`, the inhibition is -7.11%. On to `CC1(C)OC(=O)C(=CSc2ccc(C(C)(C)C)cc2)C(=O)O1`, for which the inhibition is -1.81%.

With `Cc1ccc(/C=N/NC(=O)COc2ccccc2-c2ccccc2)cc1`, the inhibition was 86.5% (active). Turning to `O=C(Oc1ccccc1Cl)c1ccc(N2CCOCC2)c([N+](=O)[O-])c1`, the inhibition was 0.46%. Under `CCCN(CCC)S(=O)(=O)c1ccc(C(=O)NNC(=O)c2cc(OC)c(OC)c(OC)c2)cc1` stands -3.01%; under `CC(=O)NCCc1nc2cc(NC(=O)c3ccccc3)ccc2n1C`, 3.36%.

As for `Clc1ccc(C[n+]2cc(-c3ccc(Cl)cc3)n3c2CCC3)cc1`, the inhibition is 50.1% (active). For the molecule `Nc1cccc(CCc2nc3ccccc3[nH]2)c1`, the inhibition is -1.26%.
